Screens: PubChem, several laboratories
NLRP3 yeast inh = inhibitors of NALP3 inflammasome in yeast; Yeast reconstituted NLRP3/ASC/caspase-1, beta-gal luminescence, 24 h; inhibition, % at 10 µM; AID 2825; 330,000 compounds, 0.39% hits;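 active = inhibition of 50% or more; inactive = inhibition below 50%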
tim23-1 inh = tim23-1 yeast growth inhibition; S. cerevisiae tim23-1 growth, BacTiter-Glo luminescence, 24 h; 330,000 compounds, 1.3% hits; inhibition, % at 20 µM;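 active = growth inhibition of the mutant yeast at or above 50%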;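 note: temperature-sensitive mutant grown at 25 °C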
tim10-1 inh = growth inhibitors of tim10-1 mutant yeast; S. cerevisiae tim10-1 ts strain growth, BacTiter-Glo, 24 h; inhibition, % at 20 µM; 330,000 compounds, 2.2% hits; AID 463190;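 active = inhibition of at least 40%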;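 note: mutant grown at 25 °C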
TIM10 inh = inhibits growth of TIM10 yeast strain | S. cerevisiae TIM10 strain growth, BacTiter-Glo luminescence, 24 h | inhibition, % at 10 µM | 330,000 compounds, 1.4% hits;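 active = inhibition of 40% or more at the single tested concentration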;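 note: wild-type TIM10 isogenic control strain grown at permissive 25 °C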
V-ATPase pHluor = yeast V-ATPase proton transport regulation by pHLuorin; S. cerevisiae, pHLuorin cytosolic pH fluorescence; response, % at 10 µM; 350,000 compounds, 0.37% hits; AID 504577; in the data active = response mostly above about 7.3%, no sharp cut-off; inactive = mostly below about 5.4%; note: actives read high
NALP1 yeast inh = inhibitors of NALP1 inflammasome in yeast. S. cerevisiae NALP1/ASC/caspase-1 growth, X-gal OD620, 72 h. inhibition, % at 10 µM. 280,000 compounds, 0.61% hits; in the data active = inhibition mostly above about 24%, no sharp cut-off; inactive = mostly below about 32%
tim10-1 conf = tim10-1 yeast growth inhibition, confirmed; shares compounds with tim10-1 inh; AID 463213; inhibition, % at 20 µM; 7,400 compounds, 56% hits; S. cerevisiae tim10-1 ts strain growth, BacTiter-Glo, 24 h;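 active = inhibition of yeast growth at or above a set limit in either of two repeat tests at 20 µM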;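 note: tim10-1 mutant grown at permissive 25 °C to find synthetic lethal compounds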
TIM10 conf = TIM10 yeast growth inhibition, confirmed; shares compounds with TIM10 inh; S. cerevisiae tim10 strain growth, BacTiter-Glo luminescence, 24 h; inhibition, % at 10 µM; 4,600 compounds, 63% hits;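 active = inhibition of yeast growth at or above a set limit in either of two replicates at 10 µM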; note: this counterscreen used the strain with wild-type TIM10
tim23-1 conf = confirmation of tim23-1 mutant yeast growth inhibitors; inhibition, % at 20 µM; 4,400 compounds, 83% hits; shares compounds with tim23-1 inh; S. cerevisiae tim23-1 growth, BacTiter-Glo luminescence, 24 h;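 active = inhibition above about 39% in either of two replicate wells at 20 µM, limit read from the data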;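 note: temperature-sensitive tim23-1 mutant grown at 25 °C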
A number is an active result; - = inactive; . = no result given. This is a sample that favours compounds with a hit; in the whole collection about 4.2% have one here.

SMILES | NLRP3 yeast inh | tim23-1 inh | tim10-1 inh | TIM10 inh | V-ATPase pHluor | NALP1 yeast inh | tim10-1 conf | TIM10 conf | tim23-1 conf
Cc1ccccc1N=C1c2ccccc2C(=O)C1[N+](=O)[O-] (centres undefined) | - | - | - | - | - | - | . | . | .
CCN(CC(=O)Nc1ccc2c(c1)OCCO2)C(=O)/C=C/c1ccc(F)cc1 | - | - | - | - | - | - | . | . | .
CSc1ccccc1NC(=O)C1CC(c2ccccc2Cl)=NO1 (centres undefined) | - | - | - | - | - | - | . | . | .
CN1CCN(C(=O)CCN2C(=O)c3ccccc3S2(=O)=O)CC1 | - | - | - | - | - | . | . | . | .
COc1ccc(S(=O)(=O)CC(=O)c2cc3cccc(C)c3oc2=O)cc1 | - | 65.3 | 53.0 | - | - | - | - | . | 56.8
COc1ccc(C/C(N)=N/OC(=O)COc2ccccc2C)cc1 | - | 55 | 51 | - | - | - | 39 | . | 41
O=C(/C=C/c1ccc(F)cc1)N1CCN(c2ccccn2)CC1 | - | - | - | - | - | - | . | . | .
COC(=O)N/N=C/c1ccc([N+](=O)[O-])s1 | - | 83 | 42 | - | - | - | 33 | . | 88
COC(=O)c1cccc(-n2sc3ccccc3c2=O)c1 | - | - | - | - | - | . | . | . | .
CCOC(=O)N1CCN(c2nnc(-c3ccc(C)cc3)c3ccccc23)CC1 | - | 61 | 52 | - | - | - | 34 | . | 48
O=C(NC1=NCCS1)c1cc(-c2cccs2)nc2ccccc12 | - | 50 | 48 | 46 | - | . | 46 | 31 | 54
CC1=NN(c2ccccc2)C(=O)C1=Cc1ccccc1 | . | . | . | . | - | . | . | . | .
Nc1nc(-c2ccc3c(c2)CCCC3)cs1 | - | 51.5 | 59.0 | - | - | - | 44.5 | . | 53.7
COc1ccc(-c2nc(-c3ccccc3)c(-c3cccs3)[nH]2)cc1OC | - | 54.7 | 41.0 | - | - | - | 33.8 | . | 63.0
O=c1oc(Cl)c(Cl)c2ccccc12 | - | 64 | 45 | - | - | . | - | . | 88
O=C(c1nnsc1S(=O)c1ccc(Cl)cc1)N1CCOCC1 (centres undefined) | - | 57 | 60 | - | - | 67 | 42 | . | 90
CCc1ccc(NC(=S)N(CCN2CCOCC2)Cc2ccccc2F)cc1 | - | - | - | - | - | - | . | . | .
CC(C)(C)OC(=O)C[C@H]1C/C=C\C[C@@H](CC(=O)NCCO)C(=O)N[C@H](C(C)(C)C)COC1=O | - | - | - | - | - | . | . | . | .
Cc1cc(N)n2ncc(-c3cccc(Br)c3)c2n1 | - | 82 | 46 | 51 | - | - | 50 | 52 | 40
OCC[C@H]1C[C@@H](O)[C@H](O)[C@]2(OCc3ccccc32)O1 | - | - | - | - | - | . | . | . | .
CC(=O)Oc1cccc(/C=c2\sc3nc(-c4ccco4)nn3c2=O)c1 | - | 61 | 54 | - | - | - | 43 | . | 63
CC12CCC(C(=O)NC3CCCCC3)([C@H](Br)C1=O)C2(C)C (some centres undefined) | - | - | - | - | - | - | . | . | .
Cc1ccc(N=Cc2cc(Br)cc(Cl)c2O)cc1 | - | 77.3 | 51.0 | - | - | - | - | . | 77.7
CCOC(=O)c1c(C)[nH]c(C(=O)OCC(=O)Nc2ccccc2)c1C | - | - | - | - | - | . | . | . | .
CC(C)(C)c1ccc(C2(C)NC(=O)NC2=O)cc1 (centres undefined) | - | - | - | - | - | - | . | . | .
SMILES | NLRP3 yeast inh | tim23-1 inh | tim10-1 inh | TIM10 inh | V-ATPase pHluor | NALP1 yeast inh | tim10-1 conf | TIM10 conf | tim23-1 conf
Cc1ccc(S(=O)(=O)/N=C(\Sc2ccccc2)c2ccccc2)cc1 | - | 52 | 51 | - | - | - | 33 | . | 62
CCN1/C(=C/C=C/C=C/c2sc3ccccc3[n+]2CC)Sc2ccccc21 | - | 89.3 | 79.8 | 81.2 | . | 132.6 | 79.0 | - | 85.9
COC(=O)c1cc(C)ccc1/C=C1/Cc2c(C)cc(C)cc2C1=O | . | . | . | . | - | . | . | . | .
CCCCN1C(=O)C(=Nc2cccc3cnccc23)c2ccccc21 | - | 71 | 45 | 42 | - | - | 46 | 35 | 67
Cc1ccc(OC(=O)c2ccc(Cl)c([N+](=O)[O-])c2)cn1 | - | - | - | - | - | - | . | . | .
CC(=O)c1ccc(NC(=O)C2CCN(S(=O)(=O)c3cccs3)CC2)cc1 | - | - | - | - | - | - | . | . | .
O=C(Nc1ccc(Cl)cc1)C(Cl)C(=O)c1ccccc1 (centres undefined) | - | 69.5 | 55.2 | 59.5 | - | - | 55.6 | 80.6 | 76.5
Cc1cc(NC(=O)CN2C(=O)/C(=C/c3ccc(C(C)C)cc3)SC2=S)no1 | . | . | . | . | - | . | . | . | .
Oc1ccc2ccccc2c1C1Nc2cccc3cccc(c23)N1 | - | 50 | 57 | 50 | - | - | 58 | 44 | 69
CS(=O)(=O)N1CCN(c2nnc(-c3ccccc3)c3ccccc23)CC1 | - | - | - | - | - | - | . | . | .
Cc1ccc(NCc2nc3ccccc3n2C)cc1C | - | - | - | - | - | - | . | . | .
N#Cc1ccccc1COc1cccc2c1CCCC2O (centres undefined) | - | - | - | - | - | - | . | . | .
CCCc1cc(=O)[nH]c(SCC(=O)NCCC2=CCCCC2)n1 | - | - | - | - | - | - | . | . | .
O=C(c1ccc(F)cc1)N1CCCC(C(=O)N2CCN(c3ccccc3)CC2)C1 (centres undefined) | - | - | - | - | - | - | . | . | .
CCN(CC)c1ccc(/C=N/NC(=S)NCc2ccco2)cc1 | - | 51 | 42 | 46 | - | - | 34 | - | 40
CCOc1ccc(/C=C/[N+](=O)[O-])c2ccccc12 | - | 73 | 51 | 65 | - | - | - | 55 | -
CC(=O)Nc1ccc(S(=O)(=O)N2CCC(C(=O)c3ccc(Cl)cc3)CC2)cc1 | - | - | - | - | - | - | . | . | .
CC1CN(C(=O)CNC(=O)Cc2cccc3ccccc23)CC(C)O1 (centres undefined) | - | - | - | - | - | . | . | . | .
Cc1cc(Nc2nc3ccccc3nc2Cl)n(-c2ccccc2)n1 | - | - | - | - | - | - | - | . | .
O=C(Nc1nc2cc3c(cc2s1)OCCO3)c1ccco1 | - | 75 | 49 | 43 | - | - | 41 | 41 | 60
Cn1ccc(C(=O)NC(=S)N2CCSCC2)n1 | - | - | - | - | - | - | . | . | .
Cc1ccc(-c2nnc(C)c(N3CCCC3)n2)cc1 | - | 54 | 42 | - | - | - | - | . | 69
COc1ccc2cc3cc(C(=O)NCCN4CCc5ccccc5C4)oc3nc2c1 | - | 63 | 75 | 86 | - | - | 68 | - | -
O=C(c1ccccc1)c1cccc(NC(=O)c2ccc(Br)o2)c1 | - | 53 | 45 | 75 | - | - | 36 | - | 77
